This is a sample that favours compounds with a hit; in the whole collection about 6.8% have one here.
DPM-DC inhibit: blocks S. pneumoniae diphosphomevalonate decarboxylase; 65,000 tested, 0.49% active; calls only at 10 µM; AID 556; purified DPM-DC, PK/LDH coupled NADH fluorescence;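 active = the 320 compounds with the highest percent inhibition in the single-dose primary screen, excluding strongly autofluorescent ones, cut at about 32% in these data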;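 note: kinetic rate of NADH fluorescence loss reporting ADP formed by the decarboxylase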
Fluor 339 460: intrinsic fluorescence of library compounds, ex339/em460 – biochemical, MLSMR library, data from DPM-DC assay, artefact control, profiling panel; fluorescence fold increase at 10 µM; AID 709; compound autofluorescence, ex339/em460 nm, NADH buffer; stronger effect = higher value; 1 = no-compound wells, NADH background; 65,000 tested, 5.5% active;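 active = at 10 µM, mean starting fluorescence two-fold or more over control wells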;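 note: signal is the first read of a kinetic run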
NADH coupling: inhibition of NAD/NADH coupling enzymes, library profiling; coupled PK/LDH NADH assays, four targets; AID 774; 65,000 tested, 0.02% active; IC50, µM (series often up to 10 µM);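 active = single-dose screening hits from any of four coupled enzyme assays that gave an IC50 when retested across doses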;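 note: the DPM-DC format reads NADH fluorescence rather than 340 nm absorbance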
Spn PMK inh: inhibitors of Streptococcus pneumoniae phosphomevalonate kinase; 65,000 tested, 0.49% active; purified PMK, PK/LDH-coupled NADH absorbance 340 nm; AID 539; inhibition, % at 10 µM;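 active = top-ranked compounds by inhibition in the single 10 µM screen, taking a fixed number of the strongest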
Abs 340nm: compound absorbs light at 340 nm | compound absorbance at 340 nm, fold over control | fold change at 10 µM | 65,000 tested, under 10 active;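 active = at 10 µM dose, initial 340 nm absorbance at least 2 fold that of control wells; inactive = change under 2 fold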;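 note: initial absorbance extrapolated from kinetic A340 decline of NADH oxidation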
Spn MK inh: inhibitors of Streptococcus pneumoniae mevalonate kinase; purified MK, PK/LDH-coupled NADH absorbance 340 nm; inhibition, % at 10 µM; 65,000 tested, 0.48% active; AID 555;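 active = ranked among the strongest by inhibition in the single 10 µM screen, a fixed top-ranked set picked for dose follow-up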
Numbers stand for hits; i = inactive; nt = not tested or not shown; + = active, no number; [ ] = remark or other dose.

SMILES	DPM-DC inhibit	Fluor 339 460	NADH coupling	Spn PMK inh	Abs 340nm	Spn MK inh
CCCCn1c(=O)c(C(=O)Nc2nc3ccccc3[nH]2)c(O)c2ccccc21	i	i	i	i	i	i
Nc1c(C(=O)OC2CCCCC2)c2nc3ccccc3nc2n1CC1CCCO1 (configuration not stated)	nt	3.6	i	i	i	i
CCCCCCn1c(N)c(C(=O)NCCN2CCOCC2)c2nc3ccccc3nc21	nt	3.9	i	i	i	i
Cc1nc2c(-c3ccccc3)c(C)nn2c(C)c1CCC(=O)N1CCC2(CC1)OCCO2	i	i	i	i	i	i
CC(=O)N1CCC2(CC1)CC(=O)c1cc(OCC(=O)N3CCN(C)CC3)ccc1O2	nt	5.1	i	i	i	i
CP(C)(=O)CCC(=O)O	i	i	i	i	i	i
CCCCCn1c(N)c(C(=O)NCCN2CCOCC2)c2nc3ccccc3nc21	nt	2.1	i	i	i	i
CC(C)OC(=O)c1c(N)n(CC2CCCO2)c2nc3ccccc3nc12 (configuration not stated)	nt	3	i	i	i	i
CN(C)[C@@H]1C(=O)C(C(N)=O)=C(O)[C@@]2(O)C(=O)C3=C(O)c4c(O)cccc4[C@@](C)(O)[C@H]3[C@H](O)[C@@H]12	+[fluoresces]	i	125µM[fluoresces]	i	i	i
CC(C)OCCCNC(=O)c1c(N)n(CC2CCCO2)c2nc3ccccc3nc12 (configuration not stated)	nt	3	i	i	i	i
CC(C)(C)c1nc(N2CCN(C(=O)c3ccco3)CC2)c2nnn(Cc3ccccc3Cl)c2n1	i	i	i	i	i	i
CCCNC(=O)c1c(N)n(CC2CCCO2)c2nc3ccccc3nc12 (configuration not stated)	nt	3.9	i	i	i	i
NCC(CC(=O)O)c1ccc(Cl)cc1 (configuration not stated)	i	i	i	i	i	i
Nc1cccc(N=Cc2c(O)n(Cc3ccc(F)cc3)c(=O)[nH]c2=O)c1	i	i	i	i	i	i
Cc1nc2c(c(C)nn2-c2ccccc2)c(C)c1CCC(=O)N1CCC2(CC1)OCCO2	i	3.6	i	i	i	i
CN1CCN(C(=O)OC2c3nccnc3C(=O)N2c2ccc(Cl)cn2)CC1 (configuration not stated)	i	i	i	i	i	i
COc1ccc(OC)c(C2=NOC(C(=O)N3CCC4(CC3)OCCO4)C2)c1 (configuration not stated)	i	i	i	i	i	i
Cc1ccc(OCC(=O)N2CCN(CC3CC4C=CC3C4)CC2)cc1 (configuration not stated)	i	i	i	i	i	i
CC(C)CCOC(=O)c1c(N)n(CC2CCCO2)c2nc3ccccc3nc12 (configuration not stated)	nt	3.9	i	i	i	i
O=C(c1ccc2nc(-c3ccco3)c(-c3ccco3)nc2c1)N1CCC2(CC1)OCCO2	i	i	i	i	i	i
CCCCP(=O)(O)c1ccccc1	i	i	i	i	i	i
CCCCn1c(N)c(C(=O)OCC2CCCO2)c2nc3ccccc3nc21 (configuration not stated)	nt	3.9	i	i	i	i
CN1CCC(OC(=O)C2c3ccccc3Oc3ccccc32)CC1	i	i	i	i	i	i
CC(=O)OC1(Cc2ccccc2)CN2CCC1c1ccccc12 (configuration not stated)	i	i	i	i	i	i
Cn1cc(C(=O)N2CCC3(CC2)OCCO3)c2c3ccccc3n(C)c2c1=O	i	3.4	i	i	i	i
SMILES	DPM-DC inhibit	Fluor 339 460	NADH coupling	Spn PMK inh	Abs 340nm	Spn MK inh
COCC(C)OC(=O)c1c(N)n(Cc2ccco2)c2nc3ccccc3nc12 (configuration not stated)	nt	2.3	i	i	i	i
Cc1cccc(-c2nc3ccccc3c(=O)n2-n2cccc2)c1	i	i	i	i	i	i
O=C(c1ccc2nc3ccc(Cl)cc3c(=O)n2c1)N1CCC2(CC1)OCCO2	nt	3.3	i	i	i	i
CCOC(=O)c1c(N)n(Cc2ccco2)c2nc3ccccc3nc12	nt	2.2	i	i	i	i
CCCCCCOC(=O)c1ccccc1N	nt	2.1	i	i	i	i
Cn1c2ccccc2c2c(C(=O)N3CCC4(CC3)OCCO4)cn(C3CCCCC3)c(=O)c21	nt	2.1	i	i	i	i
CC(C)CCn1c(N)c(C(=O)OCC2CCCO2)c2nc3ccccc3nc21 (configuration not stated)	nt	4	i	i	i	i
O=C(c1cc2c(s1)-c1ccccc1OC2)N1CCC2(CC1)OCCO2	nt	5.1	i	i	i	i
CCCn1nc2ccccc2c1P(=O)(N1CCOCC1)N1CCOCC1	i	i	i	i	i	i
CC(C)Cn1cc(C(=O)N2CCC3(CC2)OCCO3)c2c3ccccc3n(C)c2c1=O	nt	4.3	i	i	i	i
CC(=NCC1CCCO1)c1c(O)n(Cc2ccccc2)c(=O)[nH]c1=O (configuration not stated)	i	i	i	i	i	i
CCn1nc(-c2cccs2)nc2c(=O)n(C)c(=O)nc1-2	+	i	8.4µM	i	i	63
CCCCn1c(NC(=O)c2ccco2)c(C(=O)OCC)c2nc3ccccc3nc21	nt	3.8	i	i	i	i
COc1ccc(Cn2c(N)c(C(=O)NCc3ccco3)c3nc4ccccc4nc32)cc1	nt	4.9	i	i	i	i
CC12CCCCC1=[N+]([O-])CN2O (configuration not stated)	i	i	i	i	i	i
Cn1c(=O)cc(OCC(=O)N2CCN(C3CCCCC3)CC2)c2ccccc21	i	i	i	i	i	i
CCCC[n+]1cc(/N=C(\[O-])OC)on1	i	i	i	i	i	i
Cn1c(O)c(C=NC2C(=O)C3(C)CCC2C3(C)C)c(=O)n(C)c1=O (configuration not stated)	i	i	i	i	i	i
CCC(=O)N1c2ccc(S(=O)(=O)CCC(=O)N3CCC4(CC3)OCCO4)cc2CC1C (configuration not stated)	i	i	i	i	i	i
Nc1c(C(=O)NCc2ccco2)c2nc3ccccc3nc2n1Cc1ccc(F)cc1	nt	2.2	i	i	i	i
O=C(CSc1ccccc1)N1CCC2(CC1)OCCO2	i	i	i	i	i	i
Cc1ccc(NC(=O)CSc2nnc([C@@H](N)Cc3c[nH]c4ccccc34)o2)c(C)c1	i	i	i	i	i	i
COC(=O)c1c(C)[nH]c(C(=O)C(Cc2ccccc2)N(C)C)c1C (configuration not stated)	i	i	i	i	i	i
COc1ccc(CCN(C)Cc2c(F)cccc2F)cc1OC	i	i	i	i	i	i
Cc1ccc(-c2nc3ccccc3c(=O)n2-n2cccc2)cc1	i	i	i	i	i	i
Cc1nc2cc(-c3cccc(F)c3)nn2c(C)c1CCC(=O)N1CCC2(CC1)OCCO2	i	2.3	i	i	i	i

Compound activity deposited in PubChem BioAssay by SRMLSC.
